PubChem BioAssay AID1619 (SRMLSC, 2009)
Among all 220,000 compounds or so, about 830 (0.38%) were called active.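 Rule for the calls: active = compound inhibiting the enzyme by more than half at any dose during confirmatory dose-response retesting; inconclusive = strong single-dose inhibitors picked by rank but not retested; inactive = the rest.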 These entries were drawn from the full list. Potency and affinity values are given separately.

target: Leucine aminopeptidase (Plasmodium falciparum (isolate 3D7)) (UniProt Q8IL11); test: P. falciparum M17LAP inhibitors, primary screen, biochemical, fluorogenic H-Leu-NHMec substrate, 1536-well (AID 1619); conditions: recombinant M17LAP, H-Leu-NHMec fluorogenic kinetic assay; at 30 µM; active compounds read high;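 note: plate controls were full reaction with DMSO carrier for no effect and no enzyme background for full effect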
Sequence (Q8IL11 whole entry, looked up): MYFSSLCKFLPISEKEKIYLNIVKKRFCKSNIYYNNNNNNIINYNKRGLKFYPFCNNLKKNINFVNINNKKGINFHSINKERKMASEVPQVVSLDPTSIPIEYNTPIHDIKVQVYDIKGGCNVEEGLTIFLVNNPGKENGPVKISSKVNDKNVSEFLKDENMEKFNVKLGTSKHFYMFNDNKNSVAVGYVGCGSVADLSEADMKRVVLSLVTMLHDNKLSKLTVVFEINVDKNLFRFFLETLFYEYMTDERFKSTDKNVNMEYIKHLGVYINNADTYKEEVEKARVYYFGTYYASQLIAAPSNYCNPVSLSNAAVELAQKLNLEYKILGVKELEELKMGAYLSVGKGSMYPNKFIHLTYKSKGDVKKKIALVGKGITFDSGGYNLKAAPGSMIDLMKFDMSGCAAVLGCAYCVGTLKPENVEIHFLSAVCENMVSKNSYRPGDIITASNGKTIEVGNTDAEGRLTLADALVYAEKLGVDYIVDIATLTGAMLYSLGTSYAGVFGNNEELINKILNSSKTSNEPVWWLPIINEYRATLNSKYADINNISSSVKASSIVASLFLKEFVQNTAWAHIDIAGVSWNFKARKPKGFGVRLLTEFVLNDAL

inhibition, inactive:
COc1ccc(S(=O)(=O)N(CC(=O)N/N=C/c2cccs2)c2cc(C)cc(C)c2)cc1OC -9.62%
Cc1ccc(O)c(CNn2cnnc2)c1 -3.08%
C/C(=N\O)c1oc2ccc3c(C)cc(=O)oc3c2c1C 2.81%
COc1nc(N(CC(N)=O)S(=O)(=O)c2ccccc2)nc(C)c1Cl -8.61%
Cc1ccc(-n2nnnc2CN2CCCCC2)cc1 -0.54%
COC(=O)c1scc(C)c1N/N=C(\C)c1cc(F)c(Cl)cc1F -1.99%
Cn1ncc(Cl)c1C(=O)N/N=C/c1cc2c(cc1[N+](=O)[O-])OCO2 10.6%
CCCc1ncc(C(O)c2ccc(OC)cc2)n1C (centres undefined) -6.37%
Cc1ccc(CNC(=O)CSc2n[nH]c(N)n2)cc1 16.9%
Cc1ccc(NC(=O)CN(C)C(=O)CSc2nc(C)cs2)cc1 -4.97%
Cc1ccc(NC(=O)CN(C)C(=O)CSc2nc3ccccc3o2)cc1 3.63%
Cc1ccc(Oc2ccc(NC(=O)CSc3n[nH]c(N)n3)cc2)cc1 -7.16%
CCn1ncc(/C=N\NC(=O)c2ccc3c(c2)c(C)c(C)n3Cc2ccccc2)c1C 8%
Cc1c(C(=O)N2CCN(Cc3ccc4c(c3)OCO4)CC2)cccc1[N+](=O)[O-] 11.8%
COc1ccc(Nc2nc(C(=O)N3CCc4cc(OC)c(OC)cc4C3)cs2)cc1 -3.32%
COc1ccc(NC(=O)COC(=O)c2ccco2)c([N+](=O)[O-])c1 -7.81%
CN(Cc1cnccn1)C(=O)CC1C(=O)NCCN1Cc1c(F)cccc1Cl (centres undefined) 4.09%
CCc1ccc(C(=O)NC(C(=O)O)C(C)C)cc1 (centres undefined) 56.2%
CCCCc1ccc(NC(=O)N[C@@H](C)C(=O)O)cc1 -2.39%
CCCCc1ccc(NC(=O)N[C@@H](CC(C)C)C(=O)O)cc1 -4.28%
CCCCCOc1ccc(C(=O)NC(C(=O)O)C(C)C)cc1 (centres undefined) 46.7%
CCCCc1ccc(NC(=O)C(C)CC)cc1 (centres undefined) 4.63%
CCc1ccc(NC(=O)N[C@H](C(=O)O)C(C)CC)cc1 (some centres undefined) -1.8%
CC(C)(C)NC(=O)CN(Cc1ccc(F)cc1)C(=O)Cn1nnc(-c2ccc(F)cc2)n1 2.63%
Cc1cccc(OCCCOc2cccc3cccnc23)c1C -0.78%
C[C@@H](C(=O)N1CCN(C(=O)OC(C)(C)C)CC1)n1cc(CCC(=O)O)nn1 3.71%
Cc1ccc(SCCn2nc(C(=O)O)c3ccccc3c2=O)cc1 11.2%
Cc1cccc(NS(=O)(=O)c2ccc3c(c2)NC(=O)CC(=O)N3)c1 0.82%
COc1ccccc1NC(=O)c1c(NC(=O)CCC(=O)O)sc2c1CCCCC2 12%
COc1ccc(NC(=O)c2c(NC(=O)CCC(=O)O)sc3c2CCCCC3)cc1 46%
CCOc1ccccc1NC(=O)c1c(NC(=O)CCC(=O)O)sc2c1CCCCC2 3.19%
O=C(Nc1sc2c(c1C(=O)O)CCCCC2)c1ccccc1 54.2%
Cc1ccccc1C(=O)Nc1sc2c(c1C(=O)O)CCC2 25.7%
CCOC(=O)c1ccc(NC(=O)c2c(NC(=O)CCC(=O)O)sc3c2CCCCC3)cc1 4.02%
O=C(NCCC(c1ccccc1)c1ccccc1)c1cnccn1 -1.23%
COc1ccc(C)cc1NC(=O)C(OC(=O)CNC(=O)c1ccc(Br)cc1)c1ccccc1 (centres undefined) -14.5%
CN(C)S(=O)(=O)c1ccc(NC(=O)Cn2ccsc2=N)cc1 0.8%
c1ccc(-c2nc(NCC3CCCO3)c3oc4ccccc4c3n2)cc1 (centres undefined) -4.77%
Cc1noc(C)c1COc1ccc(C(=O)OCC(=O)Nc2ccc3c(c2)OCO3)cc1 4.59%
COc1ccc2[nH]c(C)c(CCNC(=S)Nc3ccc(F)cc3)c2c1 -5.1%
O=C(Cn1cc2c(n1)CCCC2)N1CCc2ccccc21 3.11%
COc1ccccc1N1CC(C)C(=O)NC1=S (centres undefined) 8%
Cc1onc(-c2ccccc2)c1C(=O)NC(=S)NNC(=O)c1ccc(O)cc1 14.3%
Cc1ccccc1C(=O)NNC(=S)NC(=O)c1ccc(Cl)cc1Cl 90.7%
Cc1ccccc1C(=O)NNC(=S)NC(=O)c1cccnc1 80.7%
Cc1onc(-c2ccccc2)c1C(=O)NNC(=S)NC(=O)c1ccc(Br)cc1 44.1%
Cc1ccccc1C(=O)NC(=S)NCC(=O)c1ccccc1 0.75%
Cc1ccccc1C(=O)NCC(=O)NNC(=S)NC(=O)c1ccccc1C 63.2%
Cc1ccc(NC(=O)CN(c2ccccc2)S(=O)(=O)N(C)C)cc1 -5.3%
CCOC(=O)c1cnc2c(C(F)(F)F)cccc2c1N1CCOCC1 6.02%
C/C(CC(=O)N(C(C)C)C(C)C)=N\NC(=O)COc1ccc(Cl)cc1Cl 7.13%
Cc1ccc(C(=O)Nc2ccc3cn[nH]c3c2)cc1S(=O)(=O)N1CCCCC1 4.67%
CCOC(=O)NC(=O)CSc1nnnn1-c1ccccc1 0.74%
OCC(O)C1OC(Nc2ccc(Cl)cc2)C(O)C1O (centres undefined) 2.43%
Cc1nn(S(=O)(=O)c2cccc([N+](=O)[O-])c2)c(C)c1Br 10.8%
Cc1ccc(NC(=O)COC(=O)Cn2c(C)csc2=O)cc1C 4.89%
Nc1nn(-c2ccccc2)c(N)c1N=Nc1cccc(F)c1 -3.61%
Nc1n[nH]c(N)c1N=Nc1ccc(Cl)cc1Cl 47.6%
COc1ccc(N=Nc2c(N)n[nH]c2N)cc1 9.88%
Cc1[nH]nc(N)c1N=Nc1ccc(Br)cc1 -1.99%
Nc1n[nH]c(N)c1N=Nc1ccc2c(c1)OCO2 -3.08%
Nc1nn(-c2ccccc2)c(N)c1N=Nc1ccccc1 -19.2%
Nc1n[nH]c(C2CC2)c1N=Nc1ccc(Cl)cc1 18.4%
COC(=O)c1ccccc1N=Nc1c(N)n[nH]c1N 12.4%
